Laboratory results published in PubChem BioAssay (EPA / NIEHS).
Records with an inconclusive call do not appear. Active and inactive are the calls of the source. How the source made its calls, unless noted: active means hit-call score of the fitted dose curve at least 0.9, where 1 is the maximum; inactive means score below 0.9.

Assay: CCTE_Harrill_HTTr_Viability_MCF7: CCTE's 6-hour Cell Viability Assessment for the High-Throughput Transcriptomics (HTTr) Platform, in MCF-7 cells cultured in DMEM + 10% fetal bovine serum, Harrill Lab (AID 2284010)
Summary of the method: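 Membrane integrity was scored by high-content imaging of propidium iodide dye exclusion after a 6 h exposure across an eight-point dilution series. Data were fitted bidirectionally relative to DMSO as negative control and baseline.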

Row | SMILES | outcome
1 | O=c1[nH]c(=O)c2cn[nH]c2[nH]1 | inactive
2 | O=C1c2ccccc2C(=O)c2c(O)ccc(O)c21 | inactive
3 | CCC1(c2ccccc2)C(=O)NCNC1=O | inactive
4 | OC[C@H]1O[C@@H](Oc2ccc(O)cc2)[C@H](O)[C@@H](O)[C@@H]1O | inactive

Assay: CCTE_Harrill_HTTr_Apoptosis_MCF7: CCTE's 6-hour Apoptosis Assessment for the High-Throughput Transcriptomics (HTTr) Platform, in MCF-7 cells cultured in DMEM + 10% fetal bovine serum, Harrill Lab (AID 2284011)
Summary of the method: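 Apoptosis in MCF-7 cells grown in DMEM with 10% fetal bovine serum was scored after a six hour exposure by high content imaging of caspase-3/7 activation (CellEvent Caspase 3/7 Green), with DMSO serving as negative control and baseline.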

Row | SMILES | outcome | AC50
5 | CCCC1O[C@@H]2C[C@H]3[C@@H]4CCC5=CC(=O)C=C[C@]5(C)[C@H]4[C@@H](O)C[C@]3(C)[C@]2(C(=O)CO)O1 (stereo partly specified) | inactive | –
6 | Brc1ccc(Br)c(Br)c1 | inactive | –
7 | Nc1ccn([C@H]2CS[C@@H](CO)O2)c(=O)n1 | inactive | –
8 | Clc1ccc(C(c2ccccc2Cl)C(Cl)Cl)cc1 (stereo unspecified) | inactive | –
9 | CC(=O)O[C@@H]1CC2CCC1(C)C2(C)C (stereo partly specified) | inactive | –
10 | CC1=CC[C@@]23C[C@@H]1C(C)(C)[C@@H]2CC[C@H]3C | inactive | –
11 | CS(C)=O | inactive | –
12 | COC(=O)c1ccc(C)cc1C1=NC(C)(C(C)C)C(=O)N1 (stereo unspecified) (tested in a mixture with another compound) | inactive | –
13 | OCCc1ccccc1 | inactive | –
14 | C1=CC2C3C=CC(C3)C2C1 (stereo unspecified) | inactive | –
15 | CCCSc1ccc2nc(NC(=O)OC)[nH]c2c1 | inactive | –
16 | CS(=O)(=O)OCCCCOS(C)(=O)=O | inactive | –
17 | CCOC(=O)c1ccc(N)cc1 | inactive | –
18 | CC1(C)C2=CCCC(C)(C)[C@]23CC[C@H]1C3 | inactive | –
19 | O=c1[nH]c(=O)c2cn[nH]c2[nH]1 | inactive | –
20 | O=c1c(O)c(-c2ccc(O)cc2)oc2cc(O)cc(O)c12 | inactive | –
21 | C=CC(=O)OCCCC | inactive | –
22 | COc1ccc(CCN2CCC(Nc3nc4ccccc4n3Cc3ccc(F)cc3)CC2)cc1 | inactive | –
23 | C[C@@H]1CCN(C(=O)[C@H](CCCN=C(N)N)NS(=O)(=O)c2cccc3c2NC[C@H](C)C3)[C@@H](C(=O)O)C1 | inactive | –

Row | SMILES | outcome | AC50
24 | CC(O)C1CCCCC1 (stereo unspecified) | inactive | –
25 | O=CCc1ccccc1 | inactive | –
26 | c1ccc(CCc2ccccc2)cc1 | inactive | –
27 | [O-]n1ccccc1=S.[O-]n1ccccc1=S.[Zn+2] | inactive | –
28 | CC1(C)O[C@@H]2[C@@H](CO[C@@]3(COS(N)(=O)=O)OC(C)(C)O[C@@H]23)O1 | inactive | –
29 | CCCCC1(COC(=O)CCC(=O)O)C(=O)N(c2ccccc2)N(c2ccccc2)C1=O | inactive | –
30 | O=C(O)CCCCCCCCC(=O)O | inactive | –
31 | CCCN(CCC)S(=O)(=O)c1ccc(C(=O)O)cc1 | inactive | –
32 | CN1C(=O)c2ccccc2C1=O | inactive | –
33 | COC(=O)Nc1ccc(Cl)c(Cl)c1 | inactive | –
34 | c1ccc2[nH]cnc2c1 | inactive | –
35 | C=CCOC(=O)CCCCCC | inactive | –
36 | O=C1c2ccccc2C(=O)c2c(O)ccc(O)c21 | inactive | –
37 | CCC1(c2ccccc2)C(=O)NCNC1=O | inactive | –
38 | CCC(C)=O | inactive | –
39 | C[C@H]1C[C@@H](O)CC(C)(C)C1 | inactive | –
40 | OC[C@H]1O[C@@H](Oc2ccc(O)cc2)[C@H](O)[C@@H](O)[C@@H]1O | inactive | –
41 | CN(C)CCOc1ccc(/C(=C(/CCCl)c2ccccc2)c2ccccc2)cc1 | – | 50 µM (active)

Assay: CCTE_Harrill_HTTr_CellCount_MCF7: CCTE's Cell Proliferation Assessment for the High-Throughput Transcriptomics (HTTr) Platform, Harrill Lab (AID 2284012; active means hit-call score of the fitted dose curve at least 0.9, where 1 is the maximum;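 further: cells exposed to compound for six hours; intended direction is loss of nuclei count meaning fewer cells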)
Summary of the method: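 MCF-7 cells were exposed for 6 h to an eight-point dilution series; Hoechst-labeled nuclei were counted by high content imaging. Curves were fitted bidirectionally against DMSO as negative control and baseline, with signal loss indicating reduced cell count.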

Row | SMILES | outcome | AC50
42 | Nc1ccn([C@H]2CS[C@@H](CO)O2)c(=O)n1 | inactive | –
43 | O=c1[nH]c(=O)c2cn[nH]c2[nH]1 | inactive | –
44 | O=c1c(O)c(-c2ccc(O)cc2)oc2cc(O)cc(O)c12 | inactive | –
45 | COc1ccc(CCN2CCC(Nc3nc4ccccc4n3Cc3ccc(F)cc3)CC2)cc1 | – | 79.2 µM (active)
46 | CCCCC1(COC(=O)CCC(=O)O)C(=O)N(c2ccccc2)N(c2ccccc2)C1=O | inactive | –
47 | COC(=O)Nc1ccc(Cl)c(Cl)c1 | inactive | –
48 | c1ccc2[nH]cnc2c1 | inactive | –
49 | O=C1c2ccccc2C(=O)c2c(O)ccc(O)c21 | inactive | –
50 | CCC1(c2ccccc2)C(=O)NCNC1=O | inactive | –
51 | OC[C@H]1O[C@@H](Oc2ccc(O)cc2)[C@H](O)[C@@H](O)[C@@H]1O | inactive | –
